# Shown are actives, neighbours in structure and some others; about 22% of the full set was active somewhere.
# Shiga toxin inh – blocks Shiga toxin action in Vero cells | 290,000 tested, 9.2% active | Vero cells, Shiga toxin protein synthesis inhibition reporter | inhibition, % at 38.7 µM | AID 2315; in the data active means inhibition mostly above about 28%, no sharp cut-off; inactive means mostly below about 43%; further: 0% is about no effect
# Pf growth 96h – P. falciparum growth inhibition at 96 hours; P. falciparum luciferase reporter growth, 96 h; Potency, µM (series often up to 28.7 µM), for the others: at the highest dose activity change, negative = inhibition, hits mostly inhibitors; 320,000 tested, 6.9% active; AID 504834; further: potency means the concentration at half of the fitted maximal effect; on the % scale 0 is the no-effect control and ±100 the full control effect
#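 Erythrocytes infected with luciferase-expressing P. falciparum were dispensed at 2% hematocrit and 0.05% parasitemia (final), then incubated with compounds 96 hours at 37 C in 5% CO2. Luminescence after detection reagent addition reported growth.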
# LmPK inh – inhibitors of Leishmania mexicana pyruvate kinase; Q27686; purified LmPK, Kinase-Glo ATP luminescence, 1 h; 290,000 tested, 0.37% active; Potency, µM (titrated, usually from 57.5 µM), without a hit: top-dose activity change, negative = inhibition, hits mostly inhibitors; further: potency means the concentration at half of the fitted maximal effect; on the % scale 0 is the no-effect control and ±100 the full control effect
# Target sequence (Q27686 whole entry, looked up): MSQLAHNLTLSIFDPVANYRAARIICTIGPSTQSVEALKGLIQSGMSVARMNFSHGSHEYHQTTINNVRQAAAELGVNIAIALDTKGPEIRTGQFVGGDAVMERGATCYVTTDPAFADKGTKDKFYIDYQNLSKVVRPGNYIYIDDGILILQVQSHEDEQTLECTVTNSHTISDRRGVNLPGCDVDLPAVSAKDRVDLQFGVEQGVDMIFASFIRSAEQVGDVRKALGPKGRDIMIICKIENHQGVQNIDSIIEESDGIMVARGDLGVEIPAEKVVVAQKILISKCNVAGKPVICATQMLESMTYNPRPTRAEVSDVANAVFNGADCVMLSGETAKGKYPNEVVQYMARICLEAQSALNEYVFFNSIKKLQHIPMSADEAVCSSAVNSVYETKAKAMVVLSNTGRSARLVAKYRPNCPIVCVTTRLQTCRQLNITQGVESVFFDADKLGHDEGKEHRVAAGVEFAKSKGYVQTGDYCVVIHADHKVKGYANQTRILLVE
#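 ATP generated from ADP (0.1 mM) and PEP (0.5 mM) by 0.1 nM LmPK over 1 h at room temperature (pH 7.2 imidazole buffer) was detected by coupled luciferase luminescence. Values were normalized to uninhibited and no-enzyme wells.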
# CHX counter – counter-screen hit for Shiga toxin inhibitors, cycloheximide; cell reporter, cycloheximide protein synthesis inhibition counterscreen; max response, %; 300,000 tested, 12% active; AID 2314; in the data active means max response mostly above about 13%, no sharp cut-off; inactive means mostly below about 14%; further: read at 38.3 µM for the half of the compounds with a filed dose; 0% is about no effect
# Pf growth 48h – inhibits P. falciparum growth in the first generation, 48 h; P. falciparum luciferase growth in erythrocytes, 48 h; Potency, µM (highest dose often 28.7 µM), without a hit: at the highest dose activity change, negative = inhibition, actives largely listed as inhibitors; 310,000 tested, 5.9% active; AID 504832; further: potency means the concentration at half of the fitted maximal effect; on the % scale 0 is the no-effect control and ±100 the full control effect
#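 In quantitative HTS format, infected erythrocytes bearing luciferase-reporter parasites were treated for a single generation at 37 C. Luminescence after adding detection reagent served as the growth measure.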
# The depositor's hits bear a star; i = inactive; ? = inconclusive; · = no result given; [ ] = dose if it differs, or a comment. Unless noted, the call rests on the fitted dose curve; in most records, active means well fitted inhibition curve with a large enough effect; inconclusive means small, poorly fitted or top-dose-only effect, or another doubt; inactive means no such curve, though single readings can be large or run the other way.
SMILES,Shiga toxin inh,Pf growth 96h,LmPK inh,CHX counter,Pf growth 48h
CC(C)(C)C(=O)OCC(=O)C1CCC2C3CCC4=CC(=O)CCC4(C)C3CCC12C (centres undefined),-1.2,?,·,-2.5,-18.7%
O=C(O)C(Cc1c[nH]c2ccccc12)N1CCS(=O)(=O)CC1 (centres undefined),-8.8,6.5%,9.1%,-2.5,0.0%
Nc1ccc(C(=O)CC(=O)Nc2ccc(Cl)cc2)cc1,39.4,7.6%,4.4%,18.3*,2.2%
C=CCn1cnc2scc(-c3ccc(C)c(C)c3)c2c1=O,-14.2,-4.0%,1.0%,-3.1,4.0%
O=c1[nH]cnc2sc(-c3ccccc3)cc12,48.7,27.2%,1.0%,55.9*,·
COc1ccc(CCN(Cc2cc3cccc(C)c3[nH]c2=O)C(=O)NC2CCCCC2)cc1OC,12.4,2.94µM*,6.5%,-4.6,·
Cc1ccc(C(NC(=O)NC(C)c2ccccc2)C(Cl)(Cl)Cl)cc1F (centres undefined),-14.2,?,8.1%,1.7,4.15µM*
O=C(CNC(=O)c1ccccc1Cl)OCC(=O)N1CCc2ccccc21,127.0*,213.4%,-2.2%,41.5*,286.7%
COc1cc(C2NC(=O)NC(C)=C2C(=O)OC2CCCCC2)cc(Cl)c1O (centres undefined),7.4,46.0%,1.3%,7.6,-29.7%
Cc1ccc(C(=O)N2CCc3ccccc32)cc1,89.7*,148.1%,-2.6%,30.9*,34.7%
CC(=O)Nc1ccccc1C(=O)N1CCN(Cc2ccccc2)CC1,11.0,17.6%,-10.6%,-4.0,0.8%
COc1ccccc1-c1c(-c2ccc(OCC(=O)NN)cc2O)n[nH]c1C(F)(F)F,4.0,7.38µM*,-4.4%,-2.7,8.28µM*
O=C(O)C(CO)(c1ccccc1)c1ccccc1,-5.1,-2.4%,1.9%,0.3,37.7%
O=C(c1ccc(Cl)s1)N1CCc2ccccc21,81.6*,·,-15.1%,35.8*,170.0%
O=C(CCN1C(=O)[C@@H]2Cc3ccccc3CN2C1=O)NCc1ccccc1Cl,9.2,?,0.1%,1.6,-28.2%
COc1cc(-c2cc3nc4ccccc4n3c(N)c2C#N)cc(OC)c1OC,-4.2,?,2.6%,1.6,38.0%
Nc1c(Br)cc2oc(-c3ccccc3)nc2c1Br,33.1,273.3%,-4.4%,17.8*,227.0%
CC(C)=NNc1nc(-c2ccccc2)c(C)s1,104.5*,28.8%,6.8%[11.5 µM],35.9*,?
CCC1C(=O)Nc2nc(-c3ccccc3)c(-c3ccccc3)n2N=C1C (centres undefined),12.0,·,1.9%,-5.9,0.1%
O=C1C2CCCCN2C(=O)N1CCCCN1CCN(c2cccc(Br)c2)CC1 (centres undefined),-5.1,?,-0.6%,-3.2,-29.9%
O=C(NCCc1c[nH]c2ccccc12)c1cc(S(=O)(=O)N2CCCCC2)ccc1N1CCOCC1,16.3,65.6%,-0.2%,11.1,7.38µM*
CCCCNc1c(-c2ccc(SC(C)CC)cc2)nc2ccccn12 (centres undefined),·,-86.3%,·,·,-70.6%
O=C(NCC(F)(F)F)c1ccc(S(=O)(=O)N2CCN(C(=O)C3CCCO3)CC2)cc1 (centres undefined),·,?,·,·,1.9%
CCOc1ccc(NC(=O)COC(=O)C2C3CC4OC(=O)C2C4C3)cc1 (centres undefined),-2.7,43.6%,11.7%,25.7,?
NC(N)=NS(=O)(=O)c1ccc(NC(=S)NC(=O)Cc2ccc(Cl)cc2)cc1,-1.3,-10.4%,6.8%,-1.4,10.9%
SMILES,Shiga toxin inh,Pf growth 96h,LmPK inh,CHX counter,Pf growth 48h
CN1CCN(/N=C/c2ccc(N(C)c3ccccc3)cc2)CC1,59.2*,25.8%,-1.2%,33.9*,-0.2%
CC(=O)Nc1nc2c(ncn2COCCOC(C)=O)c(=O)[nH]1,-4.8,13.1µM*,-2.2%,-3.2,3.9%
CCN1CCc2c(C#N)c(NCc3ccccc3)nc(N(CC)CC)c2C1,-10.2,0.928µM*,-4.2%,-4.4,2.62µM*
COc1cc(CNC(C)(C)CO)cc(Br)c1OCc1ccccc1,-6.3,?,3.6%,5.8,?
Cc1cc(C(=O)N/N=C/c2cc([N+](=O)[O-])ccc2O)c2ccccc2n1,-1.9,?,-4.2%,-2.8,9.28µM*
O=C(CC1NCCc2ccccc21)Nc1ccc(Oc2ccccc2)cc1 (centres undefined),-12.6,?,-9.0%,14.9,352.2%
CCCSCCCNC(=O)c1ccc(NC(=O)C2=CSCCO2)cc1,67.3*,?,0.4%,11.0,4.4%
N#Cc1nc(-c2ccccc2)oc1NCC1CCCO1 (centres undefined),33.6,5.4%,1.6%,14.4,16.3%
COc1ccc(/C=C2\CCC/C(=C\c3ccc(OC)c(OC)c3OC)C2=O)c(OC)c1OC,-7.4,21.4%,-2.5%,1.4,?
COc1cccc(/C=C2\C(=O)C(=O)c3ccccc32)c1,76.8,-4.5%,0.1%,21.0*,·
O=[N+]([O-])c1ccc(O)c(-c2cc(C(F)(F)F)nc(-c3ccccc3)n2)c1,27.5,21.6%,-0.5%,-1.8,0.37µM*
O=Cc1cn(CCOc2ccccc2F)c2ccccc12,49.3*,?,-7.2%,25.4*,23.6%
C[C@@H]1NC(=O)[C@H](CCC(=O)O)NC(=O)c2cc([N+](=O)[O-])cc(F)c2NCCC[C@@H](C(N)=O)NC1=O,-13.5,-1.8%,1.0%,-4.3,1.8%
COCCNC(=S)N/N=C(\C)c1ccccc1O,94.4*,?,-3.6%,30.6*,2.94µM*
COc1cccc(N2CCN(C(=O)CSc3ccc(F)cc3)CC2)c1,39.7,-4.9%,-4.1%,14.0,22.2%
CCOc1cc(N2CCOCC2)c(OCC)cc1NC(=O)COC(=O)CCOc1cc(C)ccc1C,·,-18.6%,·,·,39.8%
COC/C=C/C1=CC2=CC(=O)C(C)(OC(=O)c3cnc4ccccc4n3)C(=O)C2=CN1c1cccc(C#N)c1 (centres undefined),·,·,0.5%[11.5 µM],·,·
CCc1sc(C(=O)N2CCc3ccccc32)cc1C,102.3*,121.8%,25.1µM*,66.1*,215.8%
Cc1ccccc1Nc1nnc(SCC(=O)NC(=O)Nc2ccc3c(c2)OCCO3)s1,50.3*,66.8%,-0.2%,62.5*,53.2%
Cc1ccc(S(=O)(=O)N(C)C)cc1NC(=O)Cn1c(CN2CCOCC2)nc2ccccc2c1=O,-2.2,-20.0%,6.4%,16.5,14.7µM*
Cc1ccc(C[C@@H](NS(=O)(=O)c2ccc(C(=O)O)cc2)C(=O)O)cc1,-10.6,15.9%,·,-4.9,-22.6%
Cc1ccc(/C=N/NC(=O)c2cccnc2)s1,58.4*,?,-8.0%,18.4*,16.2%
CC(Sc1nccn1C)C(=O)c1c(N)n(C)c(=O)n(C)c1=O (centres undefined),·,-11.4%,·,·,-13.2%
CCc1ccc(OCC(=O)Nc2ccc3oc(=O)ccc3c2)cc1,-3.2,16.9%,6.7%,1.9,17.8%
Cc1ccc(-c2cc(C(=O)N3CCOCC3)c3cc(C)ccc3n2)cc1,26.6,52.1%,3.3%,21.0*,-22.8%
SMILES,Shiga toxin inh,Pf growth 96h,LmPK inh,CHX counter,Pf growth 48h
Cc1ccc(C)n1-n1c(C)nc2sc(-c3ccccc3)cc2c1=O,73.1*,5.6%,-7.7%,44.9*,?
CN(Cc1ccccc1)C(=O)c1ccc(NC(=O)C2=CSCCO2)cc1,43.6*,?,-4.1%,48.2*,3.5%
CCC1(CC)NC(=O)N(CC(=O)OC(C)C(=O)Nc2cc([N+](=O)[O-])ccc2OC)C1=O (centres undefined),-11.1,-18.6%,6.4%,0.9,37.8%
C[C@H]1COC2=C1C(=O)C(=O)c1c2ccc2c1CCCC2(C)C,58.9*,?,-0.2%,25.7*,?
COc1ccc(CNC(=O)C2CCCN(S(=O)(=O)c3ccc(-n4cnnn4)cc3)C2)cc1 (centres undefined),28.9,4.0%,-5.9%,-6.0,-5.0%
O=C(NCCCN1CCOCC1)c1cc(-c2cccs2)on1,160.3*,·,2.9%,41.8*,39.1%
COc1cccc(NC(=O)c2ccc(-c3ccc([N+](=O)[O-])cc3)o2)c1,69.8*,?,-7.7%,18.3*,?
Cc1ccc2nc(-c3ccncc3)cc(C(=O)N3CCC4(CC3)OCCO4)c2c1,-7.7,?,2.0%,5.0,-5.7%
COc1cccc(-c2nnc(-c3ccccc3NC(=O)c3ccc(C(C)(C)C)cc3)o2)c1,9.9,0.0%,-1.2%,-3.1,9.2%

# Assay outcomes deposited in PubChem BioAssay by National Center for Advancing Translational Sciences (NCATS).
